GLS inh – qHTS for Inhibitors of Glutaminase (GLS) | Glutaminase kidney isoform, mitochondrial (Homo sapiens), O94925 | GLS enzymatic activity, qHTS titration | Potency, µM (highest dose often 45.5 µM), inactives show at the highest dose activity change, negative = inhibition, most hits filed as inhibitors | 410,000 compounds, 0.21% hits | AID 624170, 2012; also: % is scaled to controls: 0 for no effect and ±100 for the full control effect
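Enzyme dispensed in phosphate buffer (45 mM, pH 8.2, 0.02% Tween-20), compounds pinned in, then 1 mM L-glutamine solution and the glutamate oxidase–HRP–Amplex Red mix added; fluorescence read immediately and again after 30 min at room temperature.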
HP1b chromo inh – HTS for Inhibitors of HP1-beta Chromodomain Interactions with Methylated Histone Tails | AlphaScreen HP1-beta / biotin-H3K9me3 peptide binding | Potency, µM (titrated, usually from 114 µM), for the others: at the highest dose activity change, negative = inhibition, hits mostly inhibitors | 390,000 compounds, 0.56% hits; also: nearly all actives have a fitted effect of over 70% in size
Target sequence (P83916 whole entry, looked up): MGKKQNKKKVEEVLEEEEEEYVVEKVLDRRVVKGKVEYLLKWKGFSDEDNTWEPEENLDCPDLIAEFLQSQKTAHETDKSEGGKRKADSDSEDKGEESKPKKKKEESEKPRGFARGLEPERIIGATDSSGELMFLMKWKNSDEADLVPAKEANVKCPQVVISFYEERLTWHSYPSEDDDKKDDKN
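AlphaScreen: HP1-beta (50 nM) preformed 30 min with biotin-H3(1-18)K9me3 peptide (50 nM) in PBS pH 7.4, 0.01% Tween-20. Compound added for 30 min at RT, then streptavidin donor/nickel chelate acceptor beads (10 ug/mL) for 30 min.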
BAZ2B block – qHTS Assay for Inhibitors of BAZ2B; Bromodomain adjacent to zinc finger domain protein 2B (Homo sapiens), Q9UIF8; AlphaScreen BAZ2B-H3K14Ac peptide displacement; Potency, µM (doses to about 114 µM), without a hit: at the top dose activity change, negative = inhibition, most hits filed as inhibitors; 360,000 compounds, 4.4% hits; also: % is scaled to controls: 0 for no effect and ±100 for the full control effect; nearly all actives have a fitted effect of over 60% in size
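Inhibition is scored as reduced AlphaScreen emission. The BAZ2B/b-H3(5-23)K14Ac complex (50 nM each) in PBS pH 7.4, 0.01% Tween-20 meets compound (up to 110 uM) for 30 min at RT before bead addition.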
JMJD2A Tudor inh – qHTS Assay for Inhibitors of JMJD2A-Tudor Domain; AlphaScreen JMJD2A-Tudor / H3K4me3 peptide binding; AID 504339, 2011; 390,000 compounds, 4.4% hits; Lysine-specific demethylase 4A (Homo sapiens), O75164; Potency, µM (top dose mostly 114 µM), inactives show top-dose activity change, negative = inhibition, actives largely listed as inhibitors; also: % is scaled to controls: 0 for no effect and ±100 for the full control effect; nearly all actives have a fitted effect of over 50% in size
G9a block – qHTS Assay for Inhibitors of Histone Lysine Methyltransferase G9a | G9a H3K9 monomethylation, AlphaScreen, 2 h | 350,000 compounds, 8.8% hits | AID 504332, 2011 | Potency, µM (titrated, usually from 102 µM), for the others: at the top dose activity, negative = inhibition, usual class: inhibitors | Histone-lysine N-methyltransferase EHMT2 (Homo sapiens), Q96KQ7; also: % is scaled to controls: 0 for no effect and ±100 for the full control effect; nearly all actives have a fitted effect of over 75% in size
Target sequence (Q96KQ7 913-1193 limits assumed): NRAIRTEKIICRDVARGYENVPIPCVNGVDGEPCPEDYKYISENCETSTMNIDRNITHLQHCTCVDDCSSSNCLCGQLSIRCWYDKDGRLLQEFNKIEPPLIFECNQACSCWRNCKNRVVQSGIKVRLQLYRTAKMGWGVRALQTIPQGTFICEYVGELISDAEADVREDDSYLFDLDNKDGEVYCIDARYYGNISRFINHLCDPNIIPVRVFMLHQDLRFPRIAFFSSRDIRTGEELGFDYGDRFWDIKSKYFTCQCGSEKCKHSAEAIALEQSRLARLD
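Step 1: enzyme (final 20 nM) with compound, 15 min RT. Step 2: substrate peptide 500 nM and SAM 20 uM, 2 h RT. Step 3: anti-H3K9me1 antibody and AlphaScreen beads, 10 min, then plate read.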
* = called active by the depositor; i = inactive; ? = inconclusive; . = no result given; [ ] = dose if it differs, or a comment. Sampled rows, rich in hits. Any-hit rate of the full collection: about 10%. Calls follow the shape of the dose curve; as a rule, active = well fitted curve in the direction sought with a large enough effect; inconclusive = small, poorly fitted or top-dose-only effect, or another doubt; inactive = no such curve, though single readings can be large; an effect the other way counts as inactive or inconclusive. Potency is read from the fitted curve at half-maximal effect.

SMILES	GLS inh	HP1b chromo inh	BAZ2B block	JMJD2A Tudor inh	G9a block
COc1ccc(C(=O)/C=C/c2ccc(O)cc2)c(O)c1CC=C(C)C	11%	?	?	45µM*	?
CN(C)c1ccc(CNCC2CCCO2)cc1 (stereo not drawn)	-1%	27%	1%	-17%	?
CCN(CC)CCn1c2c(c(SCC(=O)Nc3cccc4ccccc34)nc1=O)CCCC2	2%	12%	9%	-24%	13µM*
COc1ccc(CC(=O)Oc2ccc(Br)cc2F)cc1S(=O)(=O)N1CCOCC1	23%	2%	7%	-12%	50µM*
CN1CCN(c2ccc(NC(=O)c3ccc(Oc4ccccc4)cc3)cc2)CC1	-7%	-38%	?	?	50µM*
CN(C)S(=O)(=O)c1ccc(-c2csc(N/N=C/c3ccc(O)cc3)n2)cc1	?	-2%	?	?	22µM*
Cc1cccc(Nc2cc(C)c3c(O)cccc3n2)c1C	40%	-3%	40µM*	45µM*	50µM*
COc1ccc(-c2cc(C(=O)NCc3ccco3)c3ccccc3n2)cc1OC	-2%	29%	.	0%	.
Cc1ccc(S(=O)(=O)c2nc(-c3ccccc3)oc2N2CCC(C(N)=O)CC2)cc1	-6%	6%	?	-20%	.
CCCCCC(=O)Nc1ccc(-c2csc(N)n2)cc1	-13%	25%	?	-29%	40µM*
O=c1ccc2cccc([N+](=O)[O-])c2[nH]1	9%	.	.	.	.
CCc1ccccc1N1C(=O)c2cccc3c(N4CCOCC4)c([N+](=O)[O-])cc(c23)C1=O	-5%	-38%	?	?	16µM*
N#CC1=C(C2CC2)CC(c2ccccc2)C(C#N)=C1N (stereo not drawn)	-7%	52%	1%	-8%	50µM*
Cc1ccc(/C=N/n2c(C3CCCCC3)n[nH]c2=S)cc1	37%	-20%	3%	?	10µM*
COc1cccc(-n2cn[nH]c2=S)c1	-4%	31%	4%	?	13µM*
COc1ccc(C(=O)N/N=C(/C)c2ccc(N3CCCCC3)cc2)cc1	?	8%	2%	50µM*	20%[59 µM]
C=CCNC(=S)NNc1nc2c(c(=O)[nH]1)C1(CCCCC1)Cc1ccccc1-2	7%	?	?	?	14µM*
CN(CCCN(Cc1ccc(Cl)cc1)c1ccc(Br)cn1)C(=S)NCCCc1cnc[nH]1	.	?	.	56µM*	.
Cc1nc2ccc(S(=O)(=O)N(C)CC(=O)Nc3ccc(Br)c(C)c3)cc2s1	-6%	7%	3%	-12%	-5%[59 µM]
Cc1c(C(=O)N(Cc2ccccc2F)C2CCS(=O)(=O)C2)oc2ccc(F)cc12 (stereo not drawn)	-2%	43%	-2%	-25%	-3%[59 µM]
CC(C)CNC(=O)Cn1c(=O)c2c(ncn2CC(C)C)n(Cc2ccccc2)c1=O	0%	38%	-7%	3%	-5%
O=C1c2cccc3cccc(c23)C(=O)N1OS(=O)(=O)c1ccccc1	-11%	4%	7%	-23%	27%[59 µM]
O=C1c2ccccc2C(=O)N1CCCCCCc1ccccc1	-10%	i	i	292%	-1%[0.501 µM]
COc1cccc(CNC(=O)[C@@H]2CCCN2C(=O)[C@H]2CCCCN2C(=O)OC(C)(C)C)c1	1%	.	.	.	.
CCCCn1nnnc1C(c1cc2ccccc2o1)N1CCN(C(=O)OCC)CC1 (stereo not drawn)	6%	.	.	.	.
O=C(c1ccccc1)N1c2nc(-c3ccco3)nn2C2(CCCCC2)[C@@H]2CCCC[C@@H]21	8%	1%	-30%	-23%	-15%[59 µM]
CC1(C)CC(=O)C2=C(C1)Nc1cc3c(cc1C2c1ccc2c(c1)OCO2)OCO3 (stereo not drawn)	14%	5%	?	?	40µM*
CCOc1ccc(CCNC(=O)c2ccc3c(=O)[nH]c4c(C(=O)NC(C)C)sc(=S)n4c3c2)cc1	?	20%	?	9%	45µM*
COc1ccc(Oc2ncc3nc(-c4cc(F)cc(F)c4)c(=O)n(C)c3n2)cc1	.	.	.	.	-7%[12.7 µM]
COC(=O)Cn1c2ccc(F)cc2c2nc(C)sc21	-3%	25%	-28%	-1%	45µM*
